Test results from PubChem BioAssay (NCI).
This is part of a sample that, as a whole, favours compounds with a hit. Of some 83,000 tested, about 20% had one in any assay.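 Activity criterion: percent growth below 10, measured after cells in 96-well plates were exposed to a single compound concentration for 48 hours.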 Activity calls are given as the source filed them.

Columns and labels:
Experiment in all cases: NCI-60 one-dose screen, 48 h (100 = growth as untreated, 0 = no growth, -100 = all killed)
Conditions in all cases: 10 µM unless noted
NCI/ADR-RES ovarian = system: NCI/ADR-RES ovarian
T-47D breast = system: T-47D breast
BT-549 breast = system: BT-549 breast
MDA-MB-435 melanoma = system: MDA-MB-435 melanoma
SW-620 colon = system: SW-620 colon
MCF7 breast = system: MCF7 breast
HCT-116 colon = system: HCT-116 colon
HCC-2998 colon = system: HCC-2998 colon
KM12 colon = system: KM12 colon

Measured: growth

COC(=O)[C@@H](C)C[C@H](Cc1ccccc1)NC(=O)c1nc([C@@H](C[C@H](C(C)C)N(C)C(=O)[C@@H](NC(=O)[C@H]2CC(=O)CCN2C)C(C)C)OC(C)=O)sc1C(C)C
active: BT-549 breast -10.6% | MDA-MB-435 melanoma -43.4% | HCT-116 colon 5.82% | KM12 colon 6.01%
inactive: NCI/ADR-RES ovarian 54.3% | T-47D breast 82.9% | SW-620 colon 24.2% | MCF7 breast 24.6% | HCC-2998 colon 24.6%

COc1ccc(C2=CC(c3ccc(OC)c(OC)c3)c3c(c4ccccc4oc3=O)O2)cc1OC (centres undefined)
active: BT-549 breast -4.49% | MDA-MB-435 melanoma -72.9%
inactive: NCI/ADR-RES ovarian 29% | T-47D breast 35% | SW-620 colon 18.5% | MCF7 breast 11.8% | HCT-116 colon 24.2% | HCC-2998 colon 31.4% | KM12 colon 16.2%

COC(=O)[C@@H](C)C[C@H](Cc1ccccc1)NC(=O)c1nc([C@@H](C[C@H](C(C)C)N(C)C(=O)[C@@H](NC(=O)[C@H]2CCCCN2C)C(C)C)OC(C)=O)sc1C
active: BT-549 breast -23.4% | MDA-MB-435 melanoma -31.5% | HCT-116 colon 2.54% | KM12 colon 8.06%
inactive: NCI/ADR-RES ovarian 16.5% | T-47D breast 66.1% | SW-620 colon 20.1% | MCF7 breast 12.3% | HCC-2998 colon 13.8%

CC[C@]12C=CCN3CC[C@@]4(c5ccc(OC)cc5N(C)[C@H]4[C@@](O)(C(=O)OC)[C@@H]1OC(=O)CCCC[P+](c1ccccc1)(c1ccccc1)c1ccccc1)[C@@H]32
active: T-47D breast 4.99% | BT-549 breast -1.04% | MDA-MB-435 melanoma -19.7% | MCF7 breast 4.69% | HCT-116 colon 8.03% | KM12 colon 3.15%
inactive: NCI/ADR-RES ovarian 91.6% | SW-620 colon 29.4% | HCC-2998 colon 15.9%

COC(=O)[C@H](Cc1ccccc1)NC(=O)c1csc([C@@H](C[C@H](C(C)C)N(C)C(=O)[C@@H](NC(=O)[C@H]2CCCN2C)C2CC2)OC(C)=O)n1
active: MDA-MB-435 melanoma -31.2% | HCT-116 colon -2.44%
inactive: NCI/ADR-RES ovarian 53.3% | T-47D breast 54.5% | BT-549 breast 20.6% | SW-620 colon 24.5% | MCF7 breast 20.4% | HCC-2998 colon 27.8% | KM12 colon 12.6%

COc1cc2c(cc1OCc1ccccc1)C(CC(C)C)=[N+](C)CC2
inactive: NCI/ADR-RES ovarian 101% | T-47D breast 58.4% | BT-549 breast 44% | MDA-MB-435 melanoma 96.6% | SW-620 colon 93.7% | MCF7 breast 73.4% | HCT-116 colon 85.2% | HCC-2998 colon 79% | KM12 colon 78.8%

CC[C@H](C)[C@H](NC(=O)[C@H]1CCCCN1C)C(=O)N(C)[C@H](C[C@@H](OC(C)=O)c1nc(C(=O)NC23CC(C(=O)OC)(C2)C3)cs1)C(C)C
active: BT-549 breast -39.2% | MDA-MB-435 melanoma -14.1% | HCT-116 colon 5.83% | KM12 colon 0.539%
inactive: NCI/ADR-RES ovarian 10% | T-47D breast 64.4% | SW-620 colon 39.4% | MCF7 breast 12.1% | HCC-2998 colon 10.4%

COc1cc2c(cc1OCCCn1c(-c3ccccn3)nc3ccccc31)N=C[C@@H]1CCCN1C2=O
inactive: T-47D breast 35.4%
active: NCI/ADR-RES ovarian 3.97% | BT-549 breast -17.1% | MDA-MB-435 melanoma -23.6% | SW-620 colon 0.272% | MCF7 breast 1.32% | HCT-116 colon -14.4% | HCC-2998 colon 2.04% | KM12 colon -31.7%

CC(C)[C@@H]1NC(=O)[C@]2(C)CSC(=N2)c2csc(n2)CNC(=O)C[C@@H](/C=C/CCS)OC1=O
inactive: NCI/ADR-RES ovarian 52% | BT-549 breast 41.7% | MCF7 breast 13.9%
active: T-47D breast -17.9% | MDA-MB-435 melanoma 5.9% | SW-620 colon 1.33% | HCT-116 colon -34.8% | HCC-2998 colon -48% | KM12 colon 1.21%

COC(=O)[C@@H](C)C[C@H](Cc1ccc(F)cc1)NC(=O)c1csc([C@@H](C[C@H](C(C)C)N(C)C(=O)[C@@H](NC(=O)[C@H]2CCCCN2C)C2CC2)OC(C)=O)n1
inactive: NCI/ADR-RES ovarian 76.4% | T-47D breast 60.1% | SW-620 colon 27.2% | MCF7 breast 19.6% | HCC-2998 colon 28.8% | KM12 colon 14%
active: BT-549 breast -0.522% | MDA-MB-435 melanoma -50.1% | HCT-116 colon 3.44%

CC(C)=CCC[C@H](C(=O)O)[C@@H]1CC[C@]2(C)C3=C(CC[C@@]12C)[C@@]1(C)CC[C@H](O)C(C)(C)[C@@H]1CC3
inactive: NCI/ADR-RES ovarian 102% | T-47D breast 92.5% | BT-549 breast 75.2% | MDA-MB-435 melanoma 103% | SW-620 colon 105% | MCF7 breast 88.9% | HCT-116 colon 78.5% | HCC-2998 colon 100% | KM12 colon 99.7%

COC(=O)C12CC(NC(=O)c3csc([C@@H](C[C@H](C(C)C)N(C)C(=O)[C@@H](NC(=O)[C@H]4CCCCN4C)C4CC4)OC(C)=O)n3)(C1)C2
active: BT-549 breast -10.9% | MDA-MB-435 melanoma -40.9% | HCT-116 colon 1.78% | KM12 colon 1.43%
inactive: NCI/ADR-RES ovarian 43.7% | T-47D breast 43.4% | SW-620 colon 25.4% | MCF7 breast 19.2% | HCC-2998 colon 21.8%

COc1ccc(C/C(C)=C(\c2ccc(OCCN3CCOCC3)cc2)c2ccc(OC(=O)Cc3ccccc3)cc2)cc1
active: NCI/ADR-RES ovarian 5.39% | T-47D breast -48.5% | BT-549 breast -70.4% | MDA-MB-435 melanoma -58.9% | SW-620 colon -63% | MCF7 breast -53.1% | HCT-116 colon -89.7% | HCC-2998 colon -64.3% | KM12 colon -35.2%

CC(C)(C)C(=O)OCOP(=O)(NCc1ccccc1)C1CCCN(O)C1=O (centres undefined)
active: HCT-116 colon 7% | KM12 colon -7.5%
inactive: NCI/ADR-RES ovarian 13.5% | T-47D breast 23.3% | BT-549 breast 28% | MDA-MB-435 melanoma 39.4% | SW-620 colon 30.1% | MCF7 breast 19.3% | HCC-2998 colon 24.7%

O=[N+]([O-])c1cnc[nH]1
inactive: NCI/ADR-RES ovarian 104% | T-47D breast 117% | BT-549 breast 112% | MDA-MB-435 melanoma 105% | SW-620 colon 104% | MCF7 breast 94.8% | HCT-116 colon 106% | HCC-2998 colon 102% | KM12 colon 107%

CC[C@H](C)[C@H](NC(=O)[C@H]1CCCCN1C)C(=O)N(C)[C@H](C[C@@H](OC(C)=O)c1nc(C(=O)N[C@@H](Cc2ccccc2)C[C@H](C)C(=O)OC)cs1)C(C)C
active: NCI/ADR-RES ovarian -4.28% | BT-549 breast -35.7% | MDA-MB-435 melanoma -35.3% | HCT-116 colon 4.25% | KM12 colon 2.43%
inactive: T-47D breast 81% | SW-620 colon 45.4% | MCF7 breast 12.9% | HCC-2998 colon 10.8%

C=C1C(=O)O[C@H]2[C@H]1CC/C(COC(=O)C(=O)c1cn(Cc3ccccc3)c3ccccc13)=C\CC[C@@]1(C)O[C@@H]21
active: NCI/ADR-RES ovarian -1.18% | T-47D breast -7.91% | BT-549 breast -77.4% | MDA-MB-435 melanoma -76.6% | SW-620 colon -84.8% | MCF7 breast -68.7% | HCT-116 colon -81.5% | HCC-2998 colon -85.4% | KM12 colon -89.7%

CCCCN1CCCC[C@@H]1C(=O)N[C@H](C(=O)N(C)[C@H](C[C@@H](OC(C)=O)c1nc(C(=O)NC2CCC(C(=O)OC)CC2)cs1)C(C)C)C(C)C (some centres undefined)
inactive: NCI/ADR-RES ovarian 41.2% | T-47D breast 27.4% | BT-549 breast 40.1% | SW-620 colon 19.5% | MCF7 breast 24.6% | HCT-116 colon 14% | HCC-2998 colon 67.6% | KM12 colon 24.6%
active: MDA-MB-435 melanoma -43.9%

CN(C)C1C(=O)C(C(N)=O)=C(O)C2(O)C(=O)C3=C(O)c4c(O)cccc4C(C)(O)C3CC12.[Cl][Sb]([Cl])[Cl] (centres undefined)
inactive: NCI/ADR-RES ovarian 56.9% | T-47D breast 60.3% | BT-549 breast 15.5% | MDA-MB-435 melanoma 24.1% | SW-620 colon 34.7% | MCF7 breast 57.6% | HCT-116 colon 11.9% | HCC-2998 colon 39.6% | KM12 colon 45.9%

Fc1ccc2c(c1)c(-c1nc(-c3c[nH]c4ncccc34)cs1)cn2CCCCN1CCCCC1
active: NCI/ADR-RES ovarian -64.1% | T-47D breast -68.8% | MDA-MB-435 melanoma -87.2% | SW-620 colon -73.7% | MCF7 breast -75.3% | HCT-116 colon -97.9% | HCC-2998 colon -19% | KM12 colon -66.9%
inactive: BT-549 breast 75.7%

Cc1cc(N(CCCl)CCCl)ccc1C=Nc1ccc(-c2csc(Cc3ccccc3)n2)cc1
inactive: NCI/ADR-RES ovarian 61.6% | T-47D breast 45.3% | BT-549 breast 69% | MDA-MB-435 melanoma 78.3% | SW-620 colon 83.2% | MCF7 breast 44.5% | HCT-116 colon 77% | HCC-2998 colon 71.7% | KM12 colon 89.8%

CC(=O)O[C@H](C[C@H](C(C)C)N(C)C(=O)[C@@H](NC(=O)[C@H]1CCCCN1C)C(C)C)c1nc(C(=O)N[C@@H](Cc2ccccc2)C[C@H](C)C(=O)O)c(CCOCc2ccccc2)s1
active: NCI/ADR-RES ovarian 9.71% | BT-549 breast -36.6% | MDA-MB-435 melanoma -49.7% | HCT-116 colon -22.2% | KM12 colon 5.5%
inactive: T-47D breast 62.4% | SW-620 colon 28.3% | MCF7 breast 25.9% | HCC-2998 colon 16.3%

Clc1cccc(N2COOC3(OOC2)C2CC4CC(C2)CC3C4)c1
inactive: NCI/ADR-RES ovarian 44.4% | T-47D breast 69.4% | BT-549 breast 88% | MDA-MB-435 melanoma 73.3% | SW-620 colon 95.5% | MCF7 breast 93.1% | HCT-116 colon 88.2% | HCC-2998 colon 98.1% | KM12 colon 65.7%

CCCCCCCCCCCCCCCCCC1OC[C@@H](COC(=O)O[C@@H](C(=O)O[C@H]2C[C@@]3(O)[C@@H](OC(=O)c4ccccc4)[C@@H]4[C@]5(OC(C)=O)CO[C@@H]5C[C@H](O)[C@@]4(C)C(=O)[C@H](OC(C)=O)C(=C2C)C3(C)C)[C@@H](NC(=O)c2ccccc2)c2ccccc2)O1 (some centres undefined)
active: MDA-MB-435 melanoma -41.2%
inactive: NCI/ADR-RES ovarian 106% | T-47D breast 51.9% | BT-549 breast 55.2% | SW-620 colon 45.7% | MCF7 breast 24.9% | HCT-116 colon 23.4% | HCC-2998 colon 56.8% | KM12 colon 28.7%

COc1cc2c(=O)n(C3CCCCCCC3)c3c4cc[nH]c4ncc3c2cc1OC
inactive: NCI/ADR-RES ovarian 40.5% | T-47D breast 39.5% | BT-549 breast 44.6% | MDA-MB-435 melanoma 57.9% | SW-620 colon 56.8% | MCF7 breast 39.1% | HCT-116 colon 31.5% | HCC-2998 colon 96.2% | KM12 colon 19.1%

COC(=O)[C@]12CCC(C)(C)C[C@H]1[C@H]1C(=O)C[C@@H]3[C@@]4(C)C[C@@]5(CC(C)(C)[C@@H]4CC[C@@]3(C)[C@]1(C)CC2)OO[C@@](C)(C(F)(F)F)O5
inactive: NCI/ADR-RES ovarian 98.6% | T-47D breast 81.4% | BT-549 breast 111% | MDA-MB-435 melanoma 98.7% | SW-620 colon 103% | MCF7 breast 82.2% | HCT-116 colon 88.7% | HCC-2998 colon 106% | KM12 colon 99.9%
